# Screening results (PubChem BioAssay)
# Shown is part of a subset that was picked to be rich in hits.
# HDAC3 inh – inhibitors of human histone deacetylase 3; AID 2718; inhibition, % at 8.3 µM; recombinant HDAC3, fluorogenic peptide/trypsin coupled, fluorescence; 320,000 compounds, 0.15% hits; O15379; in the data active = inhibition above about 26%, passing the limit was not always enough; inconclusive = no clear call, values can overlap the other calls
# ALR H2O2 inh – blocks human ALR sulfhydryl oxidase activity | 290,000 compounds, 3.8% hits | purified ALR, DTT oxidation, H2O2 HRP-luminol luminescence | P55789 | inhibition, % (no concentration beside the values);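 active = mean replicate inhibition above about 79%, with every replicate also reaching it, limit read from the data; inconclusive = only one of the two criteria met; inactive = mean below limit and not every replicate reaching it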
# Target sequence (P55789 whole entry, looked up): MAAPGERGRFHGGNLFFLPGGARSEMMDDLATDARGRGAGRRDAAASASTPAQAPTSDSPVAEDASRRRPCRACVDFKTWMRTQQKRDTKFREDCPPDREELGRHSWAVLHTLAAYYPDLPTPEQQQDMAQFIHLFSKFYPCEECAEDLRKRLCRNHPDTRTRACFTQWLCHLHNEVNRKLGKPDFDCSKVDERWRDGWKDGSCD
# GC-B act – GC-B (human) receptor activation; P20594; activation, % at 10 µM; 370,000 compounds, 0.11% hits; HEK293-GC-B cells, CNP EC30, cGMP TR-FRET; 0% at EC30 CNP, 100% saturating CNP; AID 1920062;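 active = activation at 10 µM reaching about 35% in either raw or pattern-adjusted values, limit read from the data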
# GC-A act – GC-A (human) enzyme activation. 370,000 compounds, 0.14% hits. HEK293 GC-A cells, cGMP TR-FRET, EC30 ANP; 0% at EC30 ANP, 100% saturating ANP. activation, % at 10 µM. P16066; in the data active = activation above about 40%
# * marks the source's active call; other numbers are inactive results; u = inconclusive; x = not tested or not shown.
SMILES,HDAC3 inh,ALR H2O2 inh,GC-B act,GC-A act
COc1ccc(CNc2nc3ccccc3n2C(C)C)c(O)c1,9,99*,0,2
CCCCCCC(=O)N/N=C/c1ccco1,-2,97*,3,0
CCOc1ccccc1C(=O)N/N=C/c1coc2ccc(Cl)cc2c1=O,32*,u,-6,4
CCc1noc(C)c1C(=O)N1CCN(S(=O)(=O)c2c(C)c(C)cc(C)c2C)CC1,-4,-8,5,0
CCOC(=O)/C(C#N)=C/c1ccc(OC(=O)c2ccccn2)cc1,5,98*,-1,0
Cn1c(COc2ccccc2Br)nc2ccccc21,-2,-4,-10,-9
COc1ccccc1OCC(=O)Nc1ccc(S(=O)(=O)Nc2cc(C)on2)cc1,-5,89*,-4,2
Cc1cc(C)cc(OCC(=O)NNC(=O)CC(C)c2ccccc2)c1 (centres undefined),x,x,-1,1
O=C1c2ccccc2NC(c2ccc(-c3ccc(F)cc3)o2)N1O (centres undefined),4,48,0,-3
CC(=O)N1CCN=C1SCc1cccc(F)c1,-5,97*,-1,3
CCC(CO)Nc1cccc2c1S(=O)(=O)N(Cc1cn(Cc3ccc(Cl)cc3)nn1)Cc1ccccc1O2 (centres undefined),x,x,-6,-2
Cc1cc(NS(=O)(=O)c2ccc(NC(=O)c3cnc(Cl)c(Cl)c3)cc2)nc(C)n1,-4,99*,4,0
CCNC(=S)NNC(=O)c1cc(Br)cs1,0,72,-1,2
C=CCn1c(SCC(=O)Nc2ccc3c(c2)OCCO3)nc2cc(C(=O)O)ccc2c1=O,-6,-3,-1,3
COc1ccccc1N1CCN(S(=O)(=O)/C=C/c2ccccc2)CC1,4,-2,-6,-2
c1cc2cn[nH]c2cc1NC1CCCCCC1,-8,99*,0,-4
COc1cc(/C=N/NC(=O)c2cc(C)oc2C)ccc1O,-1,99*,-4,-3
O=C(CN1CCOCC1)NN1CC(=O)N(c2ccc(Cl)cc2)CC1=O,-1,21,-1,4
O=C1N/C(=C/c2ccc(N3CCCC3)cc2)C(=O)N1c1ccccc1,0,1,-4,2
Cc1ccc(N2C(=O)CC(NNC(=O)c3cccc(S(=O)(=O)N4CCCC4)c3)C2=O)cc1 (centres undefined),-6,95*,3,2
COc1cc(OC)cc(C(=O)OCC(=O)NC2CCCCCCC2)c1,x,x,-5,-4
CCOc1ccccc1NC(=O)CSc1ncnc2c1oc1ccccc12,-1,-1,3,-3
NNc1nc(Nc2ccccc2)nc(Nc2ccccc2)n1,10,-4,2,0
COc1ccc(C(C(=O)NC(C)(C)C)n2c(-c3ccc(C(F)(F)F)cc3)nc3ccccc32)cc1 (centres undefined),x,x,-2,2
O=c1c2sccc2[nH]c(=S)n1Cc1ccccc1,0,31,-2,4
SMILES,HDAC3 inh,ALR H2O2 inh,GC-B act,GC-A act
COc1ccc(CN2C(=O)CSCC2(C)C(=O)NC(C)C)cc1 (centres undefined),x,x,9,0
c1ccc(CCCN2CCN(c3ccccc3)CC2)cc1,-1,86*,-15,-1
CC(C)c1ccc(NC2CCCN(C(=O)C3=NN(C)C(=O)CC3)C2)cc1 (centres undefined),-4,98*,7,2
Nn1c(SCC(=O)Nc2ccc(Oc3ccccc3)cc2)nnc1C1CC1,7,28,-2,5
NNc1nc2ccc(F)cc2s1,-8,99*,-2,-2
CN1C(=O)NC(c2ccc(Cl)cc2)C2=C1CC(C)(C)CC2=O (centres undefined),7,94*,2,2
Cc1ccc(-c2csc(N)n2)s1,1,99*,0,-4
Cc1cc(OC(=O)c2ccccc2)n(CCC#N)n1,87*,40,8,2
COc1ccc(C(=O)OCC(=O)NCc2ccc3c(c2)OCO3)cc1S(=O)(=O)N1CCOCC1,0,-3,-3,0
Cc1cnc(=O)[nH]c1SCc1cccc([N+](=O)[O-])c1,-5,53,-5,-3
CCCCOC(=O)Nc1ccc(N(C)C)cc1,5,99*,-1,2
CN(CC(=O)NCc1ccco1)S(=O)(=O)c1ccc2c(c1)n(C)c(=O)c(=O)n2C,3,92*,-3,1
Cc1ccnc(NC(=S)NC(=O)/C=C/c2ccc(Cl)cc2)c1,-6,-14,-1,1
CCOc1ccc(CSC(=N)N)cc1,-1,98*,4,0
O=[N+]([O-])c1cc(/C=N/NC(=S)Nc2ccccc2Cl)ccc1Cl,-2,1,-5,58*
Cc1ccc(NC(=O)CN(C)S(=O)(=O)c2cccc3cccnc23)cc1,0,95*,-6,-1
Nc1nc(CSc2ncn(-c3ccccc3)n2)cs1,9,98*,7,4
COc1ccc(NC2CCCN(C(=O)CCc3ccccc3F)C2)cc1 (centres undefined),4,100*,3,0
CCN(c1ccc(C)c(C)c1)S(=O)(=O)c1ccc2c(c1)CCN2C(=O)CCC(=O)O,-1,99*,-2,-1
O=C(c1cc(-c2ccc(O)cc2)on1)N1CCN(c2ccc(F)cc2)CC1,-6,91*,-1,-2
O=C(CNC(=O)c1ccc(Br)cc1)NCC(=O)OCC(=O)c1ccc([N+](=O)[O-])cc1,-5,-17,-6,5
Nc1cc(=O)[nH]c(SCc2ccccc2Cl)n1,-2,-7,3,3
COc1cccc(-c2nc(CS(=O)CC(=O)NCc3ccc4c(c3)OCO4)c(C)o2)c1 (centres undefined),0,99*,1,-1
CCCc1cc(=O)[nH]c(SCC(=O)NC)n1,-1,-6,3,2
CCOc1ccc(-n2c(SCC(=O)Nc3ccc(S(=O)(=O)Nc4nccs4)cc3)nnc2-c2ccc(C(C)(C)C)cc2)cc1,x,x,9,-11
CCOC(=O)/C(=C\C=C1/Sc2ccccc2N1CC)C(C)=O,u,66,7,6
CC(C(=O)NCC(=O)Nc1ccc(F)c(F)c1F)N1CCN(c2ccc(O)cc2)CC1 (centres undefined),-1,99*,-1,-7
COC(=O)N1C[C@H](OCc2ccccc2)[C@H]2C[C@@H]1c1ccccc1O2,x,x,3,-2
